Measured values published in PubChem BioAssay (NCI).
The panel holds about 79,000 compounds, 15% with a hit somewhere; the sample as a whole holds those more often. Rule as the data show it: active = growth inhibition above about 70%; inactive = the rest. Where a SMILES comes first, the peptide text is derived from it. The star is where a group is joined. Cbz = O=C(OCc1ccccc1)*

Key:
[1] = NCI Yeast Anticancer Drug Screen. Data for the rad50 strain (AID 155);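 also: 0% = growth of vehicle-only cultures of the same strain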; details: S. cerevisiae rad50 strain growth inhibition; at 50.0 µM; hits give high values
In short: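 Yeast carrying a defined DNA repair defect were exposed to test compounds, and growth was compared with vehicle-treated controls to give percent inhibition.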

[2] = NCI Yeast Anticancer Drug Screen. Data for the mec2-1 strain (AID 157); details: S. cerevisiae mec2-1 strain, at 50.0 µM, hits give high values
In short: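 Cells of the genetically defined mec2-1 yeast strain are incubated with test compound. Inhibition of growth is calculated against vehicle-treated controls.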

[3] = NCI Yeast Anticancer Drug Screen. Data for the sgs1 mgt1 strain (AID 161);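 also: 0% = growth of cultures given vehicle only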; details: S. cerevisiae sgs1 mgt1 strain, at 50.0 µM, hits give high values
In short: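 Test agents were incubated with a DNA-repair-mutant yeast strain. Growth was then read and compared against vehicle-treated controls.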

[4] = NCI Yeast Anticancer Drug Screen. Data for the cln2 rad14 strain (AID 165);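 also: 0% = growth equal to vehicle treated cultures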; details: S. cerevisiae cln2 rad14 strain, at 50.0 µM, hits give high values
In short: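 The screen exposed genetically defined yeast (cln2 rad14) to test compounds and scored growth inhibition relative to vehicle-treated controls.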

[5] = NCI Yeast Anticancer Drug Screen. Data for the bub3 strain (AID 167); details: S. cerevisiae bub3 mutant strain, at 50.0 µM, hits give high values
In short: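 Compounds were applied to a genetically altered yeast strain carrying a cell-cycle control defect. Growth inhibition was scored against vehicle-treated controls.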

[6] = NCI Yeast Anticancer Drug Screen. Data for the mlh1 rad18 strain (AID 175); details: S. cerevisiae mlh1 rad18 strain growth inhibition; at 50.0 µM; hits give high values
In short: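 Compound-treated yeast growth, normalised to vehicle controls. Strain bears defined DNA repair mutations.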

Measured: growth inhibition

O=C(NC(Cc1cnc[nH]1)C(=O)N1CCCC1)C1CCCC1 (stereo unspecified)
inactive: [1] -22.4% | [2] -20.4% | [3] 13.7% | [4] 6.2% | [5] 0.9% | [6] -14.3%

O=C(CCOP(=O)(NCCCl)NCCCl)c1ccccc1
inactive: [1] 5.2% | [2] -14.8% | [3] 0.25% | [4] 7.25% | [5] -11.7% | [6] 24%

O=c1c(Cl)c(-c2cccc3ccccc23)oc2ccccc12
inactive: [1] -14.3% | [2] 1.8% | [3] 4.2% | [4] -40.6% | [5] 9.2% | [6] -15.4%

O=C(Cc1ccc(Cl)cc1)NCCc1ccccc1
inactive: [1] -1.4% | [2] -14.6% | [3] -5.15% | [4] 32.9% | [5] 18.4% | [6] 7.3%

CC(CNC(=O)C12CC3CC(CC(C3)C1)C2)NC(=O)C12CC3CC(CC(C3)C1)C2 (stereo unspecified)
inactive: [1] 6.45% | [2] 11% | [3] -27.4% | [4] 7.85% | [5] -11.8% | [6] 14.3%

COc1ccc([Se][Se]c2ccc(OC)cc2NC(C)=O)c(NC(C)=O)c1
inactive: [1] 19.8% | [2] -6.8% | [3] 18.1% | [4] 16.1% | [5] 27.9% | [6] 7.15%

NCCCn1[nH]c(=O)c2cccnc2c1=O
inactive: [1] -62.9% | [2] -19% | [3] -19% | [4] -74% | [5] -3.8% | [6] -16.3%

CC[C@@]1(O)C[C@H](OC2CC(N(C)C)C(OC3CC(O)C(OC4CC(O)C(O)C(C)O4)C(C)O3)C(C)O2)c2c(cc3c(c2O)C(=O)c2c(O)ccc(O)c2C3=O)[C@H]1C(=O)OC (stereo partly specified)
inactive: [1] -25.1% | [2] -14.8% | [3] -35% | [4] 4.3% | [5] 1.95% | [6] 7.45%

O=C(O)C1=C(O)CCN=C1
inactive: [1] -24.1% | [2] 2.7% | [3] 11% | [4] -10.8% | [5] -3.95% | [6] 27.1%

O=C(c1ccccc1)N(C(=O)c1ccccc1)c1cccc[n+]1[O-]
inactive: [1] 4.4% | [2] -2.25% | [3] -1.75% | [4] -12.2% | [5] -10.2% | [6] -4%

COc1ccc2c(c1)CCc1nc(N)nc(N)c1-2
inactive: [1] -3.9% | [2] 4.1% | [3] -14.2% | [4] -40.5% | [5] -16.1% | [6] 11.8%

O=c1[nH]c(=O)n(C2OC(COP(=O)(O)OP(=O)(O)O)C(O)C2O)cc1F (stereo unspecified)
inactive: [1] 1.4% | [2] -2.7% | [3] -11.4% | [4] -31.3% | [5] 0.75% | [6] -7%

COC(=O)C(CO)NC(=O)C(CO)NC(=O)OCc1ccccc1 (stereo not drawn) (Cbz-Ser-Ser-OMe; configuration not given here)
inactive: [1] -9.8% | [2] 3.7% | [3] -0.25% | [4] 7.4% | [5] -10% | [6] -16.4%

C#CC(N)=O
inactive: [1] -9.6% | [2] 11.4% | [3] -0.6% | [4] -20.6% | [5] -6% | [6] 4.4%

CCC(O)C1CCCCN1 (stereo unspecified)
inactive: [1] -20.8% | [2] -7% | [3] -12.2% | [4] -4.05% | [5] -17.5% | [6] -11.2%

Cc1ccc(S(=O)(=O)c2ccc(C(=O)O)cc2)cc1
inactive: [1] 8.1% | [2] 10.4% | [3] 10.8% | [4] -6.05% | [5] 4.05% | [6] 17%

Cc1ccc(NC(=O)C(=O)Cc2cccc[n+]2[O-])cc1C
inactive: [1] 25.4% | [2] 13.1% | [3] -4.1% | [4] 12.2% | [5] 9.05% | [6] -6.1%

OC1Cn2cc(Br)c[n+]2C1 (stereo unspecified)
inactive: [1] 8.3% | [2] -5.5% | [3] -21.5% | [4] 1.2% | [5] -2% | [6] -13.6%

COC1(OC)C2(Cl)C(Cl)=C(Cl)C1(Cl)C1C=CC=CC12 (stereo unspecified)
inactive: [1] -19.9% | [2] -14.2% | [3] -14.3% | [4] 5.55% | [5] -18.6% | [6] -35.3%

CC1=[N+]([O-])c2ccccc2C(=O)C1=O
inactive: [1] 35.3% | [2] 12.3% | [3] 35.3% | [4] 33.6% | [5] 41.1% | [6] 27.1%

Nn1c(=O)[nH]c2ncn(Cc3ccccc3)c2c1=O
inactive: [1] 4.3% | [2] -21.9% | [3] 9.2% | [4] 16.9% | [5] -3% | [6] 3.35%
